Our source for the inhibition values is PubChem BioAssay AID2540 (Sanford-Burnham Center for Chemical Genomics, 2010).

Each structure is given as a SMILES string. The whole screen tested about 330,000 compounds, of which about 4,100 (1.2%) were called active. Cut-off read from the data, not from the text of the source: active = inhibition above about 50%; inactive = the rest. This excerpt belongs to a sample that is enriched for actives.

Sequence of Sentrin-specific protease 8 (Homo sapiens) (Q96LD8 whole entry, looked up): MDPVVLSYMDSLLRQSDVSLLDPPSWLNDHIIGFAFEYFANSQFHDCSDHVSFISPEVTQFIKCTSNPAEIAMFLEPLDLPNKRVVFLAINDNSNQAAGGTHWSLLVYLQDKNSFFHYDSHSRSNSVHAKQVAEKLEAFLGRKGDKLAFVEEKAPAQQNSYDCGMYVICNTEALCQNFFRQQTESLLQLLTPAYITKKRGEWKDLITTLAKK

The assay addresses Sentrin-specific protease 8 (Homo sapiens) (UniProt Q96LD8). Kind of assay: SENP8 protease inhibitors, primary screen, biochemical, luminescence (AID 2540). As to conditions: purified SENP8, Z-RLRGG-aminoluciferin cleavage, at 10 µM, stronger effect = higher value.
As a reminder, the inhibition is the change of the read-out against control, counted positive when it falls. As to `CC(=O)Nc1ccc(S(=O)(=O)N2CCn3cccc3C2C)cc1` (stereo unspecified), the inhibition is -4.04% (inactive).
The figure for `O=C(Nc1ccc(Cl)cn1)c1ccc2c(c1)OCCO2` is 75.8% (active); for `CC1(C)C2CC=C(/C=N/NC(=O)c3ccc(Cl)cc3)C1C2` (stereo unspecified) it is -0.62% (inactive).
Next, `COC(=O)CSc1ncnc2c1cnn2-c1ccc(C)cc1C`: 6.59% (inactive).
The figure for `CCN(Cc1ccccc1)C(=O)CN1C(=S)NC(C)(C)CC1C` (stereo unspecified) is -3.88% (inactive); for `CCOC(=O)CSc1nnc(-c2ccc([N+](=O)[O-])cc2)o1` it is 1.65% (inactive).
As for `COc1ccc(CN2CCN(C(=O)c3cc(C4CC4)nn3-c3ccccc3)CC2)cc1F`, the inhibition is -8.29% (inactive).
Next, `Cc1cccc(NC(=O)/C=C/c2ccc3c(c2)OCO3)n1`: 73.5% (active); `O=C(O)c1c(NC(=O)N2CCCC2)sc2c1CCCC2`: -9.81% (inactive); `C[C@@H]1CC[C@]2(O[C@@H](CCO)C[C@H](O)[C@H]2O)O1`: 1.7% (inactive).
Regarding `COc1ccc(CCNc2cc(N3CCN(C(=O)c4ccccc4OC)CC3)ccc2[N+](=O)[O-])cc1OC`, the inhibition is -3.35% (inactive).
`O=C(O)/C=C/c1ccc2c(c1)OCCO2`: the inhibition is 1.06% (inactive).
In the case of `CCOC(=O)C1(Cc2cccc(OC)c2)CCN(Cc2csc(C(C)=O)c2)CC1`, the inhibition was -11.2% (inactive).
The figure for `CC(C)Oc1ccc(Oc2ccc(C(F)(F)F)cn2)cc1` is -8.39% (inactive); for `O=C(O)/C=C/C(=O)NNc1ccc([N+](=O)[O-])cc1` it is 69.3% (active).
The figure for `O=C(NCC(=O)N1CCN(c2ccccc2O)CC1)c1ccc2ccccc2c1` is -4.96% (inactive).
Next, `O=c1oc2ccccc2cc1-c1cn(-c2ccccc2)c(=S)[nH]1`: -12.9% (inactive); `Cc1ccc2c(c1)NCC(C(=O)NC1CCC(C)CC1)O2` (stereo unspecified): -10.8% (inactive); `COc1cc(/C=C2\Oc3ccc(C#Cc4ccc(O)cc4)cc3C2=O)cc(OC)c1`: 5.28% (inactive).
As to `COc1cc(-c2nnc(Cn3cc(C(F)(F)F)ccc3=O)o2)cc(OC)c1OC`, the inhibition was -4.14% (inactive).
The figure for `O=C(N/N=C/c1ccc(Cl)c(Cl)c1)c1ccc2nc[nH]c2c1` is -2.15% (inactive); for `Nc1ncc(-c2cc3ccccc3oc2=O)s1` it is 84% (active).
As for `Oc1c(C=Nc2cccc3nsnc23)ccc2ccccc12`, the inhibition is 75.8% (active).
Next, `Cc1ccc(/C=N/NC(=O)c2cc3ccccc3cc2O)o1`: 55.8% (active); `Cc1cccc(NC(=O)c2ccc3ccccc3n2)n1`: 61.5% (active).
For the compound `O=C(O)c1ccccc1OCc1ccccc1Cl`, the inhibition is 1.22% (inactive).
As to `COc1ccc(C(=O)O/N=C(\N)c2ccccn2)cc1[N+](=O)[O-]`, the inhibition was -12% (inactive).
Consider `CC(C)CCN1CCN(C/C=C/c2ccco2)CC1CCO` (stereo unspecified), for which the inhibition was 4.76% (inactive).
Next, `CCCC(C(=O)n1nc(C)cc1C)C(NS(=O)(=O)c1ccc(C)cc1)c1ccccc1` (stereo unspecified): -2.3% (inactive); `c1ccc2[nH]c(-c3nc4ccccc4[nH]3)nc2c1`: 92.4% (active); `COc1ccc(/C=C2\SC(=S)N(CC(=O)NNC(=O)c3ccncc3)C2=O)cc1`: -3.25% (inactive).
With `NNC(=O)c1cnn(-c2ccccc2)c1C(F)(F)F`, the inhibition was -1.96% (inactive).
The figure for `CCc1cc(C(=O)Nc2nnc(C3CC3)s2)sc1C` is 2.73% (inactive).
Next, `CC1CN(C(=S)SCC(=O)c2ccccc2)CC(C)O1` (stereo unspecified): 1.35% (inactive); `O=c1c2ccccc2ncn1/N=C/c1ccccc1`: 80.9% (active).
As for `O=C(Nc1ccc(N2CCOCC2)cc1)c1ccc2c(c1)OCO2`, the inhibition is 12.3% (inactive).
Next, `Cc1ccc(Nc2ncnc3c2cnn3C)c(C)c1`: 0.699% (inactive); `O=C(C1CCN(C2CCN(Cc3ccc4cc(F)ccc4n3)CC2)CC1)N1CCCC1`: -5.41% (inactive); `O=C(COc1ccccc1Cl)Nc1ccc(C(=O)c2ccc(C(=O)O)cc2)cc1`: 2.39% (inactive).
The figure for `COc1ccc(/C=C2/SC(=O)N(CCCCCC(=O)Nc3ccccc3C(=O)O)C2=S)cc1` is 50.3% (active); for `COc1ccccc1N=C(C)C1=C(O)COC1=O` it is -4.5% (inactive); for `O=C(Nc1ccc2c(c1)OCCO2)c1ccoc1` it is -5.62% (inactive).
Next, `O=C(c1ccc(CSc2ccccc2)cc1)N1CCCCCC1`: 64.4% (active).
On to `CC(=O)N(C1=C(Cl)C(=O)c2ccccc2C1=O)c1ccc(C(=O)O)cc1`, for which the inhibition was 61.8% (active).
`COc1ccc(N(Cc2ccc(N(C)C)cc2)C(=O)c2ccc(S(C)(=O)=O)cc2)cc1`: the inhibition was 7.56% (inactive).
For `Cn1cc(-c2ccccc2)cc(C#N)c1=O`, the inhibition is 3.36% (inactive).
The figure for `CCOC(=O)c1ccc(NC(=O)c2c(NCc3ccccc3)[nH]c(=O)[nH]c2=O)cc1` is 0.312% (inactive); for `COc1cccc(NC(=O)COC(=O)/C=C/c2ccco2)c1` it is -1.22% (inactive); for `Cc1cccc(NS(=O)(=O)c2cccc(C(=O)NNC(=O)c3ccccc3O)c2)c1` it is 50.1% (active).
The figure for `Cc1ccc(/C=N/NC(=S)NC2CCCCC2)o1` is -5.05% (inactive); for `Cc1cc(N/C=C\C(=O)c2ccc(Cl)c(Cl)c2)no1` it is -16.9% (inactive).
The figure for `Cc1noc(C)c1COC(=O)COc1ccc(-c2ccccc2)cc1` is -5.47% (inactive).
`COc1ccccc1C1CC(=O)n2c(nc(-c3ccccc3)c2-c2ccccc2)S1` (stereo unspecified): the inhibition is -4.43% (inactive).
Next, `O=C1c2ccccc2C(=O)N1Cc1cc(-c2ccccc2Cl)no1`: 2.3% (inactive).
Take `Cc1ccc(Nc2cc(C)nc3c(C)ccc([N+](=O)[O-])c23)cc1`: the inhibition is -13.4% (inactive).
For `COc1ccccc1CCNC(=O)C1CCN(C(=O)/C=C/c2ccccc2)CC1`, the inhibition is -12.7% (inactive).
`O=C(O)c1cccc(N=NN2CCCCCC2)c1`: the inhibition is 88.8% (active).
The figure for `O=C(OC1CCOC1=O)c1cccc(S(=O)(=O)Nc2ccc(F)cc2)c1` (stereo unspecified) is 2.88% (inactive).
The figure for `CCCCCN(C(=O)CCC(=O)OCCOc1ccc(OC)cc1)c1c(N)n(CCCC)c(=O)[nH]c1=O` is 6.98% (inactive); for `CC(=O)c1cnn(-c2cc(Oc3ccc(F)cc3)ncn2)c1C` it is 9.6% (inactive).
Take `O=C(Nc1cccnc1Cl)c1cc(-c2ccccc2O)on1`: the inhibition is -7.17% (inactive).
For the compound `CNC(=O)c1sc(NCc2ccccc2OC)nc1C`, the inhibition is 0.124% (inactive).
On to `CC(C)[C@@H]1NC(=O)c2cc([N+](=O)[O-])cc(I)c2NCCC[C@@H](C(=O)NC(CC(=O)O)C(N)=O)NC(=O)[C@H](CO)NC1=O` (stereo partly specified), for which the inhibition was 3.05% (inactive).
The figure for `COc1ccc2oc(-c3cccc(NC(=O)CSc4ccc(Cl)cc4)c3)nc2c1` is -5.16% (inactive); for `CCN1CCN(c2cc3nc(C)n(Cc4ccccc4)c(=O)c3cc2NC(=O)c2ccccc2F)CC1` it is -6.48% (inactive); for `Cc1cccc(/C(N)=N/OC(=O)c2ccccc2Cl)c1` it is 94.7% (active).
The figure for `COc1ccc(C(=O)OCC(=O)c2ccc(C)c(S(=O)(=O)N3CCOCC3)c2)cc1OC` is -6.51% (inactive); for `O=C(Nc1ccc(N2CCOCC2)cc1)c1cccc(S(=O)(=O)N2CCOCC2)c1` it is -6.21% (inactive); for `COc1ccc(/C=C2\CCc3ccccc3C2=O)c(OC)c1OC` it is -6.3% (inactive).
The figure for `c1csc(-c2nc(-c3ccncc3)no2)c1` is 57.3% (active).
For `CC(=O)c1ccccc1NC(=O)CC1(CC(=O)O)CCCCC1`, the inhibition is 1.06% (inactive).
The figure for `CCCc1ccc(OCCNC(=O)c2ccco2)cc1` is 2.92% (inactive); for `Cc1ccc(CS(=O)Cc2ccc(C(=O)N3CCOCC3)o2)cc1` (stereo unspecified) it is -6.99% (inactive).
Consider `O=C(COc1ccc2c(c1)CCC2)N1CCN(c2ccc(F)cc2)CC1`, for which the inhibition was -17.5% (inactive).
The figure for `CCCNC(=O)COc1coc(CN2CCN(Cc3ccccc3)CC2)cc1=O` is -2.92% (inactive); for `Clc1ccc(C=NC23CN4CN(CN(C4)C2)C3)cc1` it is 8.45% (inactive); for `Clc1ccc(-c2cc(-c3ccccn3)on2)c(Cl)c1` it is 98% (active).
Next, `CN(CC(=O)NC1CCCC1)S(=O)(=O)c1cnc[nH]1`: -8.57% (inactive).
Next, `CCCc1ccc(OCCNC(=O)c2ccccc2Br)cc1`: 7.2% (inactive).
`COc1ccc(CCc2nc(-c3cccs3)no2)cc1`: the inhibition was -14.5% (inactive).
Next, `O=C(CCCCO)c1ccc(O)c(Cl)c1`: -4.6% (inactive); `Cc1ccc(C)c(NC(=O)NNC(=O)c2ccc3ccccc3c2O)c1`: -2.4% (inactive).
The figure for `Fc1ccc(COc2ccc(-c3nnco3)cc2)cc1` is 52.5% (active); for `CC(C)CCN(C(=O)c1csnn1)C(C(=O)NC1CCCC1)c1ccccc1` (stereo unspecified) it is -0.251% (inactive); for `COc1ccc(N(CC(=O)NCCSCc2cccc(Cl)c2)S(C)(=O)=O)cc1` it is 4.81% (inactive).
Next, `Cc1ccc2sc(NNC(=O)c3ccc4c(c3)OCCO4)nc2c1C`: -5.8% (inactive); `CCN(CC)CCn1c2c(c(SCC(=O)Nc3nc4ccccc4s3)nc1=O)CCCC2`: 3.66% (inactive).
Regarding `Cc1ccc(S(=O)(=O)NCCNC(C)c2ccc(Br)cc2)cc1` (stereo unspecified), the inhibition was 2.45% (inactive).
Turning to `CCC(=O)c1ccc(OCC(=O)OCC(=O)NC2CCCCCC2)cc1`, the inhibition is -0.587% (inactive).
The figure for `COc1cccc(C(=O)Nc2nnc(S(=O)(=O)N3CCCCC3)s2)c1` is -11% (inactive); for `O=C(/C=C/NCc1ccc(F)cc1)c1ccccc1` it is -2.04% (inactive).
Take `CCC(C)c1ccc(NC(=S)N2CCCC2)cc1` (stereo unspecified): the inhibition is -3.49% (inactive).
The figure for `COc1ccccc1N=Cc1c(O)c2ccccc2oc1=O` is 58.3% (active).
Next, `COc1ccc(OC)c2sc(NC(=O)C3COc4ccccc4O3)nc12` (stereo unspecified): -14.6% (inactive); `O=c1[nH]cnc(O)c1C(c1ccc(F)cc1)c1c(O)nc[nH]c1=O`: -12.7% (inactive); `Cc1cc(=O)n2[nH]c(-c3cccc(Cl)c3)cc2n1`: -14% (inactive).
